Data: PubChem BioAssay AID1159580 (chemical genetic matrix, 2015)
Out of some 5,500 compounds screened, about 2,000 (36%) were called active. About 18% were inconclusive and are not listed. The list shows a part of the results. A number with no mark means an inactive call. Cut-off read from the data, not from the text of the source: active = normalized growth mostly below about 0.91 (no sharp cut-off); inconclusive = no clear call, values can overlap the other calls; inactive = mostly above about 0.92.

Test: chemical genetic growth profiling, strain panel (AID 1159580);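 note: tested at 20 µM; growth read once vehicle control cultures reached saturation at 30 °C; 1 = growth at the plate median or of vehicle wells; lower values mean less growth of the strain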
Details: S. cerevisiae deletion strains, growth OD
[1] = locus YAL013W, strain DEP1, active compounds read low
[2] = locus YBR229C, strain ROT2, active compounds read low
[3] = locus YDL101C, strain DUN1, active compounds read low
[4] = locus YDR150W, strain NUM1, active compounds read low
[5] = locus YEL061C, strain CIN8, active compounds read low
[6] = locus YGR078C, strain PAC10, active compounds read low
[7] = locus YHR030C, strain SLT2, active compounds read low
[8] = locus YHR087W, strain rtc3, active compounds read low
[9] = locus YJR043C, strain POL32, active compounds read low
[10] = locus YJR075W, strain HOC1, active compounds read low
[11] = locus YLR039C, strain RIC1, active compounds read low
[12] = locus YLR058C, strain SHM2 (second series), active compounds read low
[13] = locus YLR085C, strain ARP6, active compounds read low
[14] = locus YLR262C, strain YPT6, active compounds read low
[15] = locus YML094W, strain GIM5, active compounds read low
[16] = locus YMR219W, strain ESC1, active compounds read low
[17] = locus YMR263W, strain SAP30, active compounds read low
[18] = locus YNL128W, strain TEP1, active compounds read low
[19] = locus YNL153C, strain GIM3, active compounds read low
[20] = locus YNL298W, strain CLA4 (second series), active compounds read low
[21] = locus YNL322C, strain KRE1, active compounds read low
[22] = locus YNR030W, strain Alg12, active compounds read low
[23] = locus YPL055C, strain LGE1, active compounds read low
[24] = locus YPL241C, strain CIN2, active compounds read low
[25] = locus YPR135W, strain CTF4, active compounds read low

## O=c1[nH]cnc2ccsc12
[1]
  normalized growth: 1.01
[2]
  normalized growth: 1.02
Locus YCL061C, strain MRC1, active compounds read low
  normalized growth: 0.998
[3]
  normalized growth: 1
[4]
  normalized growth: 1.03
[5]
  normalized growth: 1.02
[6]
  normalized growth: 0.998
[7]
  normalized growth: 1.05
[8]
  normalized growth: 1
[9]
  normalized growth: 0.996
[10]
  normalized growth: 1.03
[11]
  normalized growth: 0.985
[12]
  normalized growth: 1.03
[13]
  normalized growth: 1.04
[14]
  normalized growth: 0.982
[15]
  normalized growth: 1.03
[16]
  normalized growth: 1.01
[17]
  normalized growth: 1.04
[18]
  normalized growth: 1.02
[19]
  normalized growth: 1.02
[20]
  normalized growth: 1.01
[21]
  normalized growth: 0.993
[22]
  normalized growth: 1.01
[23]
  normalized growth: 1.09
[24]
  normalized growth: 1.02
[25]
  normalized growth: 1.34

## Clc1ccc(Sc2ncnc3ccsc23)cc1
[1]
  normalized growth: 0.919 (active)
[2]
  normalized growth: 0.893 (active)
[3]
  normalized growth: 0.959
[4]
  normalized growth: 0.911
[5]
  normalized growth: 0.81 (active)
[6]
  normalized growth: 0.885 (active)
[7]
  normalized growth: 0.502 (active)
[8]
  normalized growth: 0.809 (active)
[9]
  normalized growth: 0.866 (active)
[10]
  normalized growth: 0.768 (active)
Locus YKL190W, strain CNB1, active compounds read low
  normalized growth: 0.863 (active)
[11]
  normalized growth: 0.941
[12]
  normalized growth: 0.877 (active)
[13]
  normalized growth: 0.352 (active)
[14]
  normalized growth: 1.1
[15]
  normalized growth: 0.814 (active)
[16]
  normalized growth: 0.885 (active)
[17]
  normalized growth: 0.94
[18]
  normalized growth: 0.934
[19]
  normalized growth: 0.924 (active)
[20]
  normalized growth: 0.777 (active)
[21]
  normalized growth: 0.922 (active)
[22]
  normalized growth: 0.705 (active)
Locus YOL006C, strain TOP1, active compounds read low
  normalized growth: 0.516 (active)
[23]
  normalized growth: 0.682 (active)
[24]
  normalized growth: 0.66 (active)
[25]
  normalized growth: 0.451 (active)

## Clc1ccc(SCc2ccsc2-c2ncns2)cc1
Locus YAR019C, strain CDC15, active compounds read low
  normalized growth: 0.98
Locus YBL105C, strain PKC1, active compounds read low
  normalized growth: 0.968
Locus YBR135W, strain CKS1, active compounds read low
  normalized growth: 0.967
Locus YBR136W, strain MEC1, active compounds read low
  normalized growth: 0.968
Locus YBR160W, strain CDC28, active compounds read low
  normalized growth: 0.975
Locus YDL017W, strain CDC7, active compounds read low
  normalized growth: 0.97
Locus YDL028C, strain MPS1, active compounds read low
  normalized growth: 0.971
[3]
  normalized growth: 0.954
Locus YDL108W, strain KIN28, active compounds read low
  normalized growth: 0.967
Locus YDL132W, strain cdc53, active compounds read low
  normalized growth: 0.968
Locus YDL214C, strain PRR2, active compounds read low
  normalized growth: 0.965
Locus YDR052C, strain DBF4, active compounds read low
  normalized growth: 0.976
Locus YDR054C, strain cdc34, active compounds read low
  normalized growth: 0.964
Locus YDR226W, strain ADK1, active compounds read low
  normalized growth: 0.968
Locus YDR477W, strain SNF1, active compounds read low
  normalized growth: 0.951
Locus YER123W, strain YCK3, active compounds read low
  normalized growth: 0.897
Locus YER133W, strain GLC7, active compounds read low
  normalized growth: 0.961
Locus YFL009W, strain cdc4, active compounds read low
  normalized growth: 0.964
Locus YFL029C, strain CAK1, active compounds read low
  normalized growth: 0.969
Locus YFR003C, strain YPI1, active compounds read low
  normalized growth: 0.967
Locus YFR019W, strain FAB1, active compounds read low
  normalized growth: 0.906
Locus YFR028C, strain CDC14, active compounds read low
  normalized growth: 0.96
Locus YGR040W, strain KSS1, active compounds read low
  normalized growth: 0.946
Locus YGR052W, strain FMP48, active compounds read low
  normalized growth: 1.04
Locus YGR092W, strain DBF2, active compounds read low
  normalized growth: 0.914
[7]
  normalized growth: 0.933
Locus YHR079C, strain IRE1, active compounds read low
  normalized growth: 0.958
Locus YHR082C, strain KSP1, active compounds read low
  normalized growth: 1
Locus YHR205W, strain SCH9, active compounds read low
  normalized growth: 0.923
Locus YIL147C, strain SLN1, active compounds read low
  normalized growth: 0.973
Locus YJL095W, strain BCK1, active compounds read low
  normalized growth: 0.972
Locus YJL128C, strain PBS2, active compounds read low
  normalized growth: 0.961
Locus YJL157C, strain FAR1, active compounds read low
  normalized growth: 0.963
Locus YJR016C, strain ILV3, active compounds read low
  normalized growth: 0.977
Locus YJR066W, strain TOR1 (second series), active compounds read low
  normalized growth: 0.933
Locus YJR066W, strain TOR1, active compounds read low
  normalized growth: 0.955
Locus YKL048C, strain ELM1, active compounds read low
  normalized growth: 0.971
Locus YKL067W, strain YNK1, active compounds read low
  normalized growth: 0.972
Locus YKL101W, strain HSL1, active compounds read low
  normalized growth: 0.976
Locus YKL193C, strain SDS22, active compounds read low
  normalized growth: 0.969
Locus YKL203C, strain TOR2, active compounds read low
  normalized growth: 0.992
Locus YLR113W, strain HOG1, active compounds read low
  normalized growth: 0.923
Locus YLR133W, strain CKI1, active compounds read low
  normalized growth: 0.973
Locus YLR403W, strain SFP1, active compounds read low
  normalized growth: 0.927
Locus YML070W, strain DAK1, active compounds read low
  normalized growth: 0.963
Locus YMR001C, strain CDC5, active compounds read low
  normalized growth: 0.968
Locus YMR205C, strain PFK2 (second series), active compounds read low
  normalized growth: 0.955
Locus YMR277W, strain FCP1, active compounds read low
  normalized growth: 0.973
Locus YNL006W, strain LST8, active compounds read low
  normalized growth: 0.969
Locus YNL020C, strain ARK1, active compounds read low
  normalized growth: 0.975
Locus YNL161W, strain CBK1, active compounds read low
  normalized growth: 0.972
Locus YNL183C, strain NPR1, active compounds read low
  normalized growth: 0.947
Locus YNL207W, strain RIO2, active compounds read low
  normalized growth: 0.981
Locus YNL222W, strain SSU72, active compounds read low
  normalized growth: 0.977
Locus YNL307C, strain MCK1 (second series), active compounds read low
  normalized growth: 0.948
Locus YOL078W, strain AVO1, active compounds read low
  normalized growth: 0.975
Locus YOL136C, strain PFK27, active compounds read low
  normalized growth: 0.966
Locus YOR061W, strain CKA2, active compounds read low
  normalized growth: 0.947
Locus YOR119C, strain RIO1, active compounds read low
  normalized growth: 0.958
Locus YOR231W, strain MKK1, active compounds read low
  normalized growth: 0.964
Locus YOR329C, strain SCD5, active compounds read low
  normalized growth: 0.975
Locus YPL031C, strain PHO85, active compounds read low
  normalized growth: 0.947
Locus YPL153C, strain RAD53, active compounds read low
  normalized growth: 0.958
Locus YPL204W, strain HRR25, active compounds read low
  normalized growth: 0.934
Locus YPL209C, strain IPL1, active compounds read low
  normalized growth: 0.972
Locus YPL256C, strain CLN2, active compounds read low
  normalized growth: 0.916
Locus YPR025C, strain CCL1, active compounds read low
  normalized growth: 0.968
Locus YPR106W, strain ISR1, active compounds read low
  normalized growth: 0.977
Locus YPR111W, strain DBF20, active compounds read low
  normalized growth: 0.971
Strain NNK1, active compounds read low
  normalized growth: 0.974
Strain TSCII, active compounds read low
  normalized growth: 0.968
